Laboratory results as given in PubChem BioAssay (NCATS).
Inconclusive results are not listed. The source made the active and inactive calls. Unless noted, calls come from the whole dose curve; as a rule, active = well fitted curve in either direction with a large enough effect (not every such curve was filed as active); inconclusive = small, poorly fitted or top-dose-only effect, or another doubt; inactive = flat fitted curve, though single readings scatter.

Experiments:
[1] = biological target: Lysosomal acid glucosylceramidase (Homo sapiens) (UniProt P04062); test: Glucocerebrosidase-p2 (AID 348; in the data active = potency below about 10 µM; note: potency is the fitted concentration of half-maximal effect); conditions: purified GBA, blue fluorogenic substrate, 40 min
Sequence of Lysosomal acid glucosylceramidase (Homo sapiens) (P04062 whole entry, looked up): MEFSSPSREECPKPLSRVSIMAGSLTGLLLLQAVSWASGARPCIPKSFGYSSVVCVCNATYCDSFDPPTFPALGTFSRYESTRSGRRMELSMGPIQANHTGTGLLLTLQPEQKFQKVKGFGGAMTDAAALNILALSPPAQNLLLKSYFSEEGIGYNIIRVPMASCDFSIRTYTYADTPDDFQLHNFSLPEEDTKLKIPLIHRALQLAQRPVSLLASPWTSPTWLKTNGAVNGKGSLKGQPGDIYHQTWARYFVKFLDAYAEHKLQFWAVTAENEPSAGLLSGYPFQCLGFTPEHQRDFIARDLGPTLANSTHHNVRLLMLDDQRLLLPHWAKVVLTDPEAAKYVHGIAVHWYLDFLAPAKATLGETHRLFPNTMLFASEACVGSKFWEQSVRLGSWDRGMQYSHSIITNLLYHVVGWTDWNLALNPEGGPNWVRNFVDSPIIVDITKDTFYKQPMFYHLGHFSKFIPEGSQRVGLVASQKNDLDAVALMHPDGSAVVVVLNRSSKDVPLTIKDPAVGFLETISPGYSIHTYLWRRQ
How it was run: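 Normal human glucocerebrosidase (0.2 nM) with blue fluorogenic substrate (80 uM final) in citrate/phosphate pH 5.9 with 10mM sodium taurocholate, 0.01% tween-20; 40 min RT, NaOH/glycine stop; fluorescence Ex 365/Em 440; AC50 from a titration from 0.6 nM upwards.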

[2] = AP1 Signaling Pathway (AID 357); conditions: ME-180 AP-1-bla reporter, EGF-induced, beta-lactamase ratio, 5 h; at 7.69 µM (top of the series) unless noted;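 note: ME-180 reporter cells stimulated with EGF at its EC50 level; % is set by controls: 0 for no effect and ±100 for the full control effect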
How it was run: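 Read-out was the 460nm/530nm emission ratio (excitation 405nm) after CCF4 loading for 2.5 hours at room temperature. Cells carried an AP-1-driven beta-lactamase reporter, were stimulated with EC50 EGF plus compound for 5 hours, and AC50 values came from titrations.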

[3] = Stat Signaling Pathway (AID 446); conditions: ME-180 (cervical carcinoma) SIE beta-lactamase reporter, IL-6 stimulated, 5 h; at 7.69 µM (top of the series) unless noted;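 note: ME-180 cervical cancer cells given 40 pM IL-6 alongside compound; SIE-controlled beta-lactamase reporter measured as 460/530 nm FRET emission ratio; % is set by controls: 0 for no effect and ±100 for the full control effect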
How it was run: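 Emission at 460 and 530 nm (excitation 405 nm) reports SIE-controlled beta-lactamase in ME-180 cells. Cells received compound with 40 pM IL-6 for 5 hrs at 37 C; data scaled between 300 pM IL-6 and 125 nM JAK-inhibitor controls.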

[4] = biological target: Glucocorticoid receptor (Homo sapiens) (UniProt P04150); test: GR-GFP Redistribution (AID 450;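 active = compounds whose dose series gives a full or clear partial fitted curve of increased nuclear translocation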; note: potency is the fitted concentration of half-maximal effect); conditions: U2OS GR-GFP nuclear translocation, laser cytometry, 2 h
Sequence of Glucocorticoid receptor (Homo sapiens) (P04150 whole entry, looked up, the tested form may be a part): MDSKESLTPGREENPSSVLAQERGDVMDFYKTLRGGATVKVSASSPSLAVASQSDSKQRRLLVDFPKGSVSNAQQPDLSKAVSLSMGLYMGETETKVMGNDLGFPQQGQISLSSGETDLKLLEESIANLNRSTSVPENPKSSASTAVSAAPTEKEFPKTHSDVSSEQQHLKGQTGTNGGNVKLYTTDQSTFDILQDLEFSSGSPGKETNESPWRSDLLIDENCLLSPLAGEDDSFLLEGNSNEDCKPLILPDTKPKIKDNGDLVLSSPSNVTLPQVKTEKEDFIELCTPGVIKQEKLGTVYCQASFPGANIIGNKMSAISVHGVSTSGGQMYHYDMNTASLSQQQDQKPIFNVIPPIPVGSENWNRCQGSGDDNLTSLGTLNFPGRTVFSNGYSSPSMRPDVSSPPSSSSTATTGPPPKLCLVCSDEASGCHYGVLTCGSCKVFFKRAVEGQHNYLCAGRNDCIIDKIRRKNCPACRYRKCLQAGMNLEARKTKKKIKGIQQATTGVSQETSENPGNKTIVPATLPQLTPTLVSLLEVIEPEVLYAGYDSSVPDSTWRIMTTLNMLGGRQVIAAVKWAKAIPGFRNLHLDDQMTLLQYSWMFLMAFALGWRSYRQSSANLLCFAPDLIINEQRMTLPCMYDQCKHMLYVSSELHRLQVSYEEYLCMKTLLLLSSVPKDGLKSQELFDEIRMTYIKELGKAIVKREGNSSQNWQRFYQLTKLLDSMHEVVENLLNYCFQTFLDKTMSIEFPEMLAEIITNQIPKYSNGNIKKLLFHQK

[5] = biological target: Glucocorticoid receptor (Homo sapiens) (UniProt P04150); test: GR-EFC Redistribution (AID 451; calls by dose curve; note: potency is the fitted concentration of half-maximal effect); conditions: CHO-K1 GR-EFC translocation, beta-gal luminescence, 2 h
How it was run: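 CHO-K1 cells expressing nuclear EA and GR-ED fragments of b-gal; compounds titrated up to 46 uM final, 2 h at 37 C. GR nuclear translocation read as complemented b-gal luminescence after 1 h RT detection.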

[6] = biological target: Mitogen-activated protein kinase 10 (Mus musculus) (UniProt Q61831); test: JNK3 AlphaScreen Assay (AID 530); conditions: JNK3 lysate, c-Jun phosphorylation; series mostly up to 11.4 µM;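 note: kinase came from lysate of stimulated human HepG2 cells; signal reports phosphorylation of biotinylated GST-cJun 1-79 at Ser73 with 10 µM ATP; % is set by controls: 0 for no effect and ±100 for the full control effect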
How it was run: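 HepG2 lysate (IL-1b/TNFa pre-activated) + biotin-GST-cJun 1-79 + anti-pSer73 cJun; cpd titration, 15 min RT; ATP 10 uM start; Tris pH 7.6, MgCl2, DTT, vanadate; beads in EDTA buffer; AlphaScreen.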

[7] = biological target: 3',5'-cyclic-AMP phosphodiesterase 4B (Homo sapiens) (UniProt Q07343); test: qHTS Assay for Inhibitors of PDE-IV (AID 607; active = well fitted activation curve with a large enough effect in the main read-out, with a control signal flat, not every such curve was filed as active; note: % of control where 0% means no effect); conditions: HEK293 ACTOne CNG channel cells, membrane potential fluorescence; series mostly up to 22.9 µM
Sequence of 3',5'-cyclic-AMP phosphodiesterase 4B (Homo sapiens) (Q07343 whole entry, looked up): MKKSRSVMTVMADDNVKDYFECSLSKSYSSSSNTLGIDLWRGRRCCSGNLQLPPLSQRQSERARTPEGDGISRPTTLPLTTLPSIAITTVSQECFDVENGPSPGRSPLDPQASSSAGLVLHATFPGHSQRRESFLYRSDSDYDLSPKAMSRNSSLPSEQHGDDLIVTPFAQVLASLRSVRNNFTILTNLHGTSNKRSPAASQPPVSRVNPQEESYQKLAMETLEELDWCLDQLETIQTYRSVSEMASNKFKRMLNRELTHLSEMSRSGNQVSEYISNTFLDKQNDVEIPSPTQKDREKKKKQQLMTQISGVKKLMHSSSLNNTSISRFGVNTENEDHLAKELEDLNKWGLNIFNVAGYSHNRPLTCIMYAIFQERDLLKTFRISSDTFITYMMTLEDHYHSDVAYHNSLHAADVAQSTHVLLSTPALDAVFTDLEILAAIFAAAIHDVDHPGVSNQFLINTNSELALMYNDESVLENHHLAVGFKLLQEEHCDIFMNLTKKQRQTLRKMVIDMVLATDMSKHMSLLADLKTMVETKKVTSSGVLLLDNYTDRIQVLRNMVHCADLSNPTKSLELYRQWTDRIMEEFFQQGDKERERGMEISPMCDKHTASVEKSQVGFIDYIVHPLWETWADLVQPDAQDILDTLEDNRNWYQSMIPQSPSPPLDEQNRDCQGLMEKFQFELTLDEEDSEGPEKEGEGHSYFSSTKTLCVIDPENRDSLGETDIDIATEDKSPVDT
How it was run: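 The readout is membrane depolarisation from a cAMP-sensing CNG channel, detected with a potential dye at ex 535/em 590. Cells were HEK293-derived (endogenous PDE-IV) at 1000 cells/well, titrated up to 22.9 uM final.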

[8] = NFAT Signaling Pathway (AID 444); conditions: Jurkat NFAT-bla M1, carbachol, beta-lactamase ratio, 5 h; at 7.69 µM (top of the series) unless noted;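 note: carbachol stimulus at about its EC50 of 1 µM final; % is set by controls: 0 for no effect and ±100 for the full control effect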
How it was run: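 Jurkat cells with NFAT-driven β-lactamase reporter and co-expressed M1 receptor, stimulated with carbachol (final 1 uM, ~EC50), compound titration, 5 h at 37 °C. CCF4 loaded 1 h at RT; 460/530 nm ratio gave %activity and AC50.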

[9] = biological target: Cytochrome P450 3A4 (Homo sapiens) (UniProt P08684); test: qHTS Assay for Inhibitors and Substrates of Cytochrome P450 3A4 (AID 884; active = well fitted curve in the direction sought with a large enough effect; an effect the other way counts as inactive or inconclusive; note: potency is the fitted concentration of half-maximal effect; nearly all actives have a fitted effect of over 50% in size); conditions: recombinant CYP3A4, Luciferin-PPXE luminescence; series mostly up to 57.1 µM
Sequence of Cytochrome P450 3A4 (Homo sapiens) (P08684 whole entry, looked up): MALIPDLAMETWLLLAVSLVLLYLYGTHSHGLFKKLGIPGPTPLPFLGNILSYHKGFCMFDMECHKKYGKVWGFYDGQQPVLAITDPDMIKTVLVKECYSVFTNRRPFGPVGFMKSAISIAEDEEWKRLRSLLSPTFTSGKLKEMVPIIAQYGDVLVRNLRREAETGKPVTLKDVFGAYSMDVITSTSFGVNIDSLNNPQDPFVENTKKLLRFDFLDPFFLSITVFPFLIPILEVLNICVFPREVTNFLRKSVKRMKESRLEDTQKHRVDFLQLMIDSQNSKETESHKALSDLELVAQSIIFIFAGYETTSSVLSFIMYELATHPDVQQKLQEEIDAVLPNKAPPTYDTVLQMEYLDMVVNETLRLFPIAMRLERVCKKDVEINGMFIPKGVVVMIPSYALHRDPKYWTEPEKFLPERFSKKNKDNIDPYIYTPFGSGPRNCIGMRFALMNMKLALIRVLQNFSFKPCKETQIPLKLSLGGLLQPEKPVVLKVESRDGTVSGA
How it was run: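 Luminescent readout of luciferin produced by CYP3A4 (20 nM) dealkylation of Luciferin-PPXE, 25 uM (its KM). NADPH-driven reaction ran 60 min at RT after 10 min compound preincubation; data scaled to 57 uM ketoconazole as 100% inhibition.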

[10] = biological target: Cytochrome P450 3A4 (Homo sapiens) (UniProt P08684); test: qHTS Assay for Activators of Cytochrome P450 3A4 (AID 885; active = well fitted curve in the direction sought with a large enough effect; an effect the other way counts as inactive or inconclusive; note: nearly all actives have a fitted effect of over 65% in size); conditions: recombinant CYP3A4, Luciferin-PPXE luminescence, 60 min; series mostly up to 11.4 µM
How it was run: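 Activators are scored by enhanced luminescence from CYP3A4 conversion of luciferin-PPXE (25uM, equal to KM) to luciferin, after 60 min at RT with an NADPH-regenerating system.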

[11] = Confirmation and Secondary Assay for Modulators of Hemoglobin Beta Chain Splicing at IVS2 654 locus (AID 910; active = well fitted curve in the direction sought with a large enough effect; an effect the other way counts as inactive or inconclusive;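 note: HeLa cells stably carrying EGFP split by mutant beta-globin IVS2-654 intron; % of control where 0% means no effect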); conditions: HeLa EGFP-654 splicing reporter, GFP fluorescence, 48 h; series mostly up to 38.3 µM
How it was run: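 HeLa cells stably expressing EGFP interrupted by β-globin IVS2-654 intron, seeded overnight in Opti-MEM/2% FCS, then treated 2 days at 37 °C. Restored splicing read as total peak GFP intensity per well by laser scanning cytometry (488 nm excitation, 500–520 nm emission); 500 nM antisense PNA as control.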

[12] = biological target: Ubiquitin carboxyl-terminal hydrolase 1 (Homo sapiens) (UniProt O94782); test: Inhibitors of USP1/UAF1: Pilot qHTS (AID 504865; active = well fitted curve in the direction sought with a large enough effect; an effect the other way counts as inactive or inconclusive;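 note: rhodamine fluorescence freed from ubiquitin-rhodamine substrate followed over time; top concentration of the series differs between compounds; % is set by controls: 0 for no effect and ±100 for the full control effect; nearly all actives have a fitted effect of over 35% in size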); conditions: purified USP1/UAF1, Ub-rhodamine cleavage fluorescence; series mostly up to 114 µM
Sequence of Ubiquitin carboxyl-terminal hydrolase 1 (Homo sapiens) (O94782 whole entry, looked up): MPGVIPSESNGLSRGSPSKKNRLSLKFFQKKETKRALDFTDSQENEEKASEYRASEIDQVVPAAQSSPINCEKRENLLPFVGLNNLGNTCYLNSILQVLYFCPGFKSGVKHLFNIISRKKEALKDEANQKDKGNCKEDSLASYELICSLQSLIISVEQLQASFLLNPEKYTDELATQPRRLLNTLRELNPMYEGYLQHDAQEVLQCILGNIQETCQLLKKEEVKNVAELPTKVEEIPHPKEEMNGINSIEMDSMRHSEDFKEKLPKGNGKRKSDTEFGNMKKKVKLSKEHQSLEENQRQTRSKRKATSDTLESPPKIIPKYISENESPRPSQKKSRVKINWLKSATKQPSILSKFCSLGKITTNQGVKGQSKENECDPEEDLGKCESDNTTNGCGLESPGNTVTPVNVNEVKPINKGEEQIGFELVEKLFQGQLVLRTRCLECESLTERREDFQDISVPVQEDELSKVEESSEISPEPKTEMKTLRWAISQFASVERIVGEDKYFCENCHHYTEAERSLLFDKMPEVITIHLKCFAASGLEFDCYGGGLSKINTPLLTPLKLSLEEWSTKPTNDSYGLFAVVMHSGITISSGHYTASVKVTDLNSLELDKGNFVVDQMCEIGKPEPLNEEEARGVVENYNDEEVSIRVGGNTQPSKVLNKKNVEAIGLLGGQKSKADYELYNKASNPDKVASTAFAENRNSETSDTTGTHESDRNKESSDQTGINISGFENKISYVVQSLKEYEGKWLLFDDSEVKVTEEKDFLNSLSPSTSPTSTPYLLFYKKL
How it was run: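 USP1/UAF1 complex (1nM) preincubated with compound 15 min at room temperature, then Ub-Rho substrate (150nM final) added. Fluorescence read kinetically at 480/540 nm, 6 reads every 60 seconds. Buffer: 50mM HEPES pH 7.8, 0.5mM EDTA, 0.1 mg/ml BSA, 1mM TCEP, 0.01% Tween-20.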

[13] = biological target: Cytochrome P450 2C9 (Homo sapiens) (UniProt P11712); test: qHTS Assay for Inhibitors and Substrates of Cytochrome P450 2C9 (AID 883; active = well fitted curve in the direction sought with a large enough effect; an effect the other way counts as inactive or inconclusive; note: potency is the fitted concentration of half-maximal effect; nearly all actives have a fitted effect of over 60% in size); conditions: recombinant CYP2C9, luciferin-H luminescence, 60 min; series mostly up to 11.4 µM
Sequence of Cytochrome P450 2C9 (Homo sapiens) (P11712 whole entry, looked up): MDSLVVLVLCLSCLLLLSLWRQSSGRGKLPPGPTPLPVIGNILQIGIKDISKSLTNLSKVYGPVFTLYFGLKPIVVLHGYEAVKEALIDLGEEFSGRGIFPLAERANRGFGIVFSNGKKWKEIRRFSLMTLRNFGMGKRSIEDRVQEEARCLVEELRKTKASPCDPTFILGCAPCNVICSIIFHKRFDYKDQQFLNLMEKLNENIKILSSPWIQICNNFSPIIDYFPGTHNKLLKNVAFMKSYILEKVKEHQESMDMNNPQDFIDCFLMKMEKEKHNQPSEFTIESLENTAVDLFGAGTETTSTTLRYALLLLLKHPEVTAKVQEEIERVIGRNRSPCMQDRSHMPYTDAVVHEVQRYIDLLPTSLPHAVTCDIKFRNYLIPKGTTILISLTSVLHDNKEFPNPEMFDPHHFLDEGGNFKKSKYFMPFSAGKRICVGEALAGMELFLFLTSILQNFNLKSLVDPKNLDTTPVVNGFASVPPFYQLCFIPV
How it was run: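 Human CYP2C9 (10nM) with Luciferin-H at 100uM (its KM) in 25mM KPO4; compound preincubated 10 min at 37C, then NADPH regeneration for 60 min at 37C. Luciferin read by luminescence after detection reagent; normalized to 57uM sulphaphenazole as full inhibition.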

[14] = biological target: Cytochrome P450 2D6 (Homo sapiens) (UniProt P10635); test: qHTS Assay for Inhibitors and Substrates of Cytochrome P450 2D6 (AID 891; active = well fitted curve in the direction sought with a large enough effect; an effect the other way counts as inactive or inconclusive; note: potency is the fitted concentration of half-maximal effect; nearly all actives have a fitted effect of over 60% in size); conditions: recombinant CYP2D6, luciferin-ME EGE luminescence; series mostly up to 11.4 µM
Sequence of Cytochrome P450 2D6 (Homo sapiens) (P10635 whole entry, looked up): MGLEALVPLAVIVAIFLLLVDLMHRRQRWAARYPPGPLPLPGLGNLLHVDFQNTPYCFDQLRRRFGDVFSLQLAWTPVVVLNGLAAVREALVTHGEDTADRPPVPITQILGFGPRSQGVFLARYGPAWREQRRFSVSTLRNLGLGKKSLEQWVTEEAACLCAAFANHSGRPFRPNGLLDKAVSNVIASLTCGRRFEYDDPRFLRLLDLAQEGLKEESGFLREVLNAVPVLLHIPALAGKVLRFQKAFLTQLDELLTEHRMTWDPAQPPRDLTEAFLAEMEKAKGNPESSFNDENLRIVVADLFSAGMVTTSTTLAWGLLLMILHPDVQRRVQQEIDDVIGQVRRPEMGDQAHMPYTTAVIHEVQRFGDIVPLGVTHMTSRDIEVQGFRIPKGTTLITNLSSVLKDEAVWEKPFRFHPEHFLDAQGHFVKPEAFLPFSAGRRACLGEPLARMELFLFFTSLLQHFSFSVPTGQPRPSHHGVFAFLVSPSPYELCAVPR
How it was run: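 Luminescent read-out of luciferin formed by 5 nM human CYP2D6 demethylating 30 uM Luciferin-ME EGE (Km level) over 60 min at room temperature after NADPH regeneration addition. Data normalized to full inhibition by 1.43 uM quinidine.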

N=C(N)SC(c1ccccc1)c1ccccc1
inactive: Potency [1] > 11.4 µM | activity change, negative = inhibition [2] 6.69% | activity, negative = inhibition [3] 0.795% | Potency [4] > 46 µM | Potency [5] > 9.22 µM | Potency [6] | Potency [7]

Cc1cccc(C(=O)O)c1C[C@H]1NCC[C@H]2c3ccccc3N[C@@H]12
inactive: Potency [1] > 11.4 µM | activity change, negative = inhibition [2] 29.4% | activity, negative = inhibition [3] 4.38% | Potency [4] > 46 µM | Potency [5] > 9.22 µM | Potency [6] | Potency [7]

CS(=O)(=O)Nc1cccc(-c2nc(NCc3cccnc3)c3ccccc3n2)c1
inactive: Potency [1] > 11.4 µM | activity change, negative = inhibition [2] -19.8% | activity change, negative = inhibition [8] 23.6% | Potency [4] > 46 µM | Potency [5] > 46 µM | Potency [6] | Potency [10] | outcome [11]
active: Potency [9] 2 µM

C[C@@H]1CC[C@H]2[C@H](C)[C@H]3[C@H](C[C@H]4[C@@H]5CC=C6C[C@@H](O)CC[C@@]6(C)[C@@H]5C[C@@H](O)[C@]34C)N2C1
inactive: Potency [1] > 11.4 µM | activity change, negative = inhibition [2] -4.34% | activity, negative = inhibition [3] -3.84% | Potency [4] > 46 µM | Potency [5] > 9.22 µM | Potency [6] | Potency [7]

CN1CCN(CCCNN)CC1
inactive: Potency [1] > 11.4 µM | activity change, negative = inhibition [2] 3.15% | activity change, negative = inhibition [8] 0.682% | Potency [4] > 46 µM | Potency [5] > 9.22 µM | Potency [6] | Potency [7]

CN(C)CCC[C@@H]1c2ccccc2Oc2ccc(C(F)(F)F)cc21
inactive: Potency [1] > 11.4 µM | activity change, negative = inhibition [2] 21.1% | activity, negative = inhibition [3] 4.88% | Potency [4] > 46 µM | Potency [5] > 9.22 µM | Potency [6] | Potency [7]

COc1ccccc1-c1nc(NCCc2cnc[nH]2)c2ccccc2n1
inactive: Potency [1] > 11.4 µM | activity change, negative = inhibition [2] 17.1% | activity, negative = inhibition [3] 22.8% | Potency [4] > 46 µM | Potency [5] > 46 µM | Potency [6] | Potency [7] | Potency [12]

CCN(CC)COC(=S)S
inactive: Potency [1] > 11.4 µM | activity change, negative = inhibition [2] 7.48% | activity change, negative = inhibition [8] -12.2% | Potency [4] > 46 µM | Potency [5] > 9.22 µM | Potency [6] | Potency [7]

c1ccc(CSCCc2ccncc2)cc1
active: Potency [13] 0.316 µM | Potency [14] 1.26 µM
inactive: Potency [1] > 11.4 µM | activity change, negative = inhibition [2] -1.16% | activity change, negative = inhibition [8] -10.1% | Potency [4] > 46 µM | Potency [5] > 9.22 µM | Potency [6] | Potency [7]

O=[N+]([O-])c1ccc2c(N=Nc3ccc4ccccc4c3O)c(O)cc(S(=O)(=O)O)c2c1
active: Potency [13] 3.16 µM
inactive: Potency [1] > 11.4 µM | activity change, negative = inhibition [2] -18.5% | activity change, negative = inhibition [8] -9.87% | Potency [4] > 46 µM | Potency [5] > 9.22 µM | Potency [7] | Potency [10]

O=C(O)[C@@H](O)[C@H](O)C(=O)O
inactive: Potency [1] > 11.4 µM | activity change, negative = inhibition [2] -6.26% | activity change, negative = inhibition [8] 14.9% | Potency [4] > 46 µM | Potency [5] > 9.22 µM | Potency [6] | Potency [7]

Clc1ccc(CSCc2ccc(Cl)cc2Cl)c(Cl)c1
inactive: Potency [1] > 11.4 µM | activity change, negative = inhibition [2] -7.04% | activity, negative = inhibition [3] 1.58% | Potency [4] > 46 µM | Potency [5] > 9.22 µM | Potency [6] | Potency [7]

O=C(O)CCCN1CCCCC1
inactive: Potency [1] > 11.4 µM | activity change, negative = inhibition [2] 9.35% | activity change, negative = inhibition [8] 1.19% | Potency [4] > 46 µM | Potency [5] > 9.22 µM | Potency [6] | Potency [7]

NC(Cc1ccccc1)(C(=O)O)C(=O)O
inactive: Potency [1] > 11.4 µM | activity change, negative = inhibition [2] 4.48% | activity, negative = inhibition [3] -6.13% | Potency [4] > 46 µM | Potency [5] > 9.22 µM | Potency [6] | Potency [7]

O=C(O)[C@H]1CCCC[C@@H]1c1c2ccc(=O)c(O)c-2oc2c(O)c(O)ccc12
inactive: Potency [1] > 11.4 µM | activity change, negative = inhibition [2] -17.7% | activity change, negative = inhibition [8] 0.0388% | Potency [4] > 46 µM | Potency [5] > 9.22 µM | Potency [7]

CN(C)CC[C@@H](C(=O)C(C)(C)C)c1ccccn1
inactive: Potency [1] > 11.4 µM | activity change, negative = inhibition [2] 2.04% | activity, negative = inhibition [3] 1.4% | Potency [4] > 46 µM | Potency [5] > 9.22 µM | Potency [6] | Potency [7]

O=C(O)C/C=C\CC(=O)O
inactive: Potency [1] > 11.4 µM | activity change, negative = inhibition [2] -4.27% | activity change, negative = inhibition [8] 2.57% | Potency [4] > 46 µM | Potency [5] > 9.22 µM | Potency [6] | Potency [7]

O=C1c2ccccc2C(=O)c2c(NC(=O)c3ccc4c5c(ncnc35)-c3ccccc3C4=O)cccc21
inactive: Potency [1] > 11.4 µM | activity change, negative = inhibition [2] 5.12% | activity, negative = inhibition [3] 0.00925% | Potency [4] > 46 µM | Potency [5] > 9.22 µM | Potency [6] | Potency [7]
